# In publication PMC4336329 (PLoS ONE, 2015):
# The whole screen tested about 310,000 compounds, of which about 14,000 (4.5%) showed an effect of 50% or more. Effects have a minus sign here. The full list was thinned out, with strong results kept by preference.
# Target: human ether-à-go-go-related gene (hERG) potassium channel (human, UniProt Q12809)
# Test: primary screen, population patch clamp on CHO cells stably expressing hERG; higher = less effect of the substance
# 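Note: peak tail current of the secondary pulse compared with the same well before compound.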
# human ether-à-go-go-related gene (hERG) potassium channel, sequence (Q12809 whole entry, looked up): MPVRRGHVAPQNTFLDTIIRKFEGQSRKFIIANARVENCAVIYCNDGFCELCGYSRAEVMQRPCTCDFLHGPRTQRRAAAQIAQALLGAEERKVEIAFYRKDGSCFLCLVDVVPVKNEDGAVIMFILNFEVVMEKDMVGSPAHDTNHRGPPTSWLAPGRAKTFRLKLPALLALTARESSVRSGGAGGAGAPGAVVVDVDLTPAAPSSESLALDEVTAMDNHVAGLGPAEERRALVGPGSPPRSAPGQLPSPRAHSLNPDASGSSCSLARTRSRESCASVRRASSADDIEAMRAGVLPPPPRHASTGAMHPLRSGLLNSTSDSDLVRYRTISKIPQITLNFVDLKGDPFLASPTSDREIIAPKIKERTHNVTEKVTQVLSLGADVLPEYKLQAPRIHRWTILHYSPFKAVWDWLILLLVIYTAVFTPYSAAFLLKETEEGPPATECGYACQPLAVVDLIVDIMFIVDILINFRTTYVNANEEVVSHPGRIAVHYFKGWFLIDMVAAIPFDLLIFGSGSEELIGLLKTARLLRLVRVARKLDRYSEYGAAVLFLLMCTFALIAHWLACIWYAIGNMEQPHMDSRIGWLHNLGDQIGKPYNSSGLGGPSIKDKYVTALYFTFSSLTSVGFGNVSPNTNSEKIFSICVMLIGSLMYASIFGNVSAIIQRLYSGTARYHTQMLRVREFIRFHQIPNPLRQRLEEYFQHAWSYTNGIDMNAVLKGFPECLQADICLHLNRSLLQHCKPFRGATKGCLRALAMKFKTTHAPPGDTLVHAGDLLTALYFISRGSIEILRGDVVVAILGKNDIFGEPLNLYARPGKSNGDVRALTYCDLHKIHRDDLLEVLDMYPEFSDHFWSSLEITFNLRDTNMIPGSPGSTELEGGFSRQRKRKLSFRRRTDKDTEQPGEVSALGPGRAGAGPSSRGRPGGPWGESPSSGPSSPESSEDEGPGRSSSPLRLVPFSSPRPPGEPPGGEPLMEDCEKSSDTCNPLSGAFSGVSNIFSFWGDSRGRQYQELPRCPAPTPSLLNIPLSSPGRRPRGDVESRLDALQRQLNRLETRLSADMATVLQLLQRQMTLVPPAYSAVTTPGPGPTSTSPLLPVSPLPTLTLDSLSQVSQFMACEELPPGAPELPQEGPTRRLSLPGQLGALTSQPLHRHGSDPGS
row,SMILES,"hERG current change (%, negative = inhibition) at 10uM"
1,CCCc1nnc(NC(=O)CN2CCN(C)CC2)s1.Cl,-1.91%
2,O=C(O)CCN1C(=O)c2ccc(Oc3ccc([N+](=O)[O-])cc3)cc2C1=O,4.85%
3,Cc1cc(C)nc(N2CCC(C(=O)NCc3ccco3)CC2)n1,-1.73%
4,CCOCCn1c(CN(Cc2ccccc2)Cc2ccccc2)nc2c1c(=O)n(C)c(=O)n2C,-45.6%
5,CCc1cccc(CC)c1-n1c(-c2cccnc2)n[nH]c1=S,18.1%
6,O=[N+]([O-])c1ccc(Nc2nc(NCCO)nc(N3CCCC3)n2)cc1,-58.3%
7,Cc1ccc(S(=O)(=O)N2CCN(CC(=O)N/N=C\c3ccccn3)CC2)cc1,-36.3%
8,CC1CCC(C(C)C)C(OC(=O)Cn2c(-c3ccc(Cl)cc3)[n+](C)c3ccccc32)C1.[Cl-] (stereo not drawn),-82.9%
9,CCOc1cccc(CNCCNC(=O)c2nonc2N)c1.Cl,-7.85%
10,Cn1cc(CN2CCCC(C(=O)Nc3ccc(-c4cccc(F)c4)cc3)C2)cn1 (stereo not drawn),-43.9%
11,O=C(COC(=O)CCNS(=O)(=O)c1ccccc1)Nc1ccc(OC(F)F)cc1,-60.3%
12,C=CCC1C=CCC(CC=C)N1C(=O)c1ccccc1[N+](=O)[O-] (stereo not drawn),-3.17%
13,Cc1ccc(C(=O)N[C@H](C(=O)OCC(=O)NC2CCS(=O)(=O)C2)C(C)C)cc1 (stereo partly drawn),11.6%
14,CCCCCn1nc(C)c(/C=N\NC(=O)c2cc(C)oc2C)c1C,-65.5%
15,O=C(CCN1C(=O)c2ccccc2S1(=O)=O)N1CCN(c2ccccc2F)CC1,-5.02%
16,O=C(NCCNc1ccc([N+](=O)[O-])cc1)c1cc(F)c(F)cc1Cl,-45.1%
17,COc1ccc(-c2cc(C)no2)cc1S(=O)(=O)N1CCN(c2ccc([N+](=O)[O-])cc2)CC1,-76.2%
18,CCc1nnc(NC(=O)CCN2C(=O)/C(=C/c3cc(OC)c(OC)c(OC)c3)SC2=S)s1,8.4%
19,CCN(CC)CCCN=Cc1c(O)n(-c2ccccc2C)c(=O)c2ccccc12,-52.8%
20,CCC(=O)c1ccc(OCC(=O)OCC(=O)c2c(N)n(C)c(=O)n(C)c2=O)cc1,5.93%
21,Cc1ccc(Cc2c(C)nc3nc(SCC(=O)NCCCN4CCCCC4)nn3c2C)cc1,-42.7%

row,SMILES,"hERG current change (%, negative = inhibition) at 10uM"
1,CCN(CC)CCn1c(=N)n(CC(O)c2ccco2)c2ccccc21.Cl (stereo not drawn),-73.2%
2,CCCn1nnc(NC(=O)c2ccc(-c3cc(Cl)ccc3Cl)o2)n1,6.96%
3,Cc1cccc(OC(=O)c2sc3ncn(C)c(=O)c3c2C)c1,3.54%
4,CCN(CC)CCCNc1nc(-n2nc(C)cc2C)nc2sc3c(c12)CC(C)(C)OC3,-23%
5,CN(C)CCNC(=O)c1cc2sc3ccccc3c2s1.Cl,-31.5%
6,CC(=O)c1ccc(OCC(O)CN(C)CCOc2ccc(Br)cc2)cc1 (stereo not drawn),23.4%
7,CCn1cc(C(=O)NC2CCCCC2)c(=O)c2cc(S(=O)(=O)N(C)C)ccc21,2.38%
8,CCc1cc2c(=O)n(Cc3ccco3)c(SCc3c(C)noc3C)nc2s1,-5.47%
9,CCOC(=O)Cn1c(S(=O)(=O)Cc2ccc(F)cc2)nc(-c2ccccc2)c1-c1ccccc1,-7.15%
10,Cc1ccc(C(C)C)cc1OCCOCCN1CCCC1,-38.9%
11,Cc1ccc(CN2CCc3[nH]c(=O)[nH]c(=O)c3C2)cc1,17.5%
12,Cc1cc(C)n(C(=O)C2CCCN2S(=O)(=O)c2ccc(Cl)cc2)n1 (stereo not drawn),-7.48%
13,CCOc1ccc(/C=N/NC(=O)c2csc(C)c2C)c(OCC)c1,6.43%
14,CCCn1nc(Oc2nc(NCC)nc(NCC)n2)ccc1=O,1.1%
15,CC1=CC(c2ccc(Cl)cc2)n2nc(NS(=O)(=O)c3ccc(C)cc3)nc2N1 (stereo not drawn),-19.7%
16,CNS(=O)(=O)Cc1ccc2[nH]cc(CCN(C)C)c2c1,10.6%
17,O=C(c1ccco1)N1CCN(C2=NS(=O)(=O)c3ccccc32)CC1,-3.13%
18,CC(=O)c1cccc(NC(=O)C(C)OC(=O)CN2C(=O)NC(C)(C)C2=O)c1 (stereo not drawn),23.8%
19,CN(C(=O)COC(=O)c1cn(-c2ccccc2)nc1-c1ccccc1)C1CCS(=O)(=O)C1 (stereo not drawn),-16.6%
20,COCCCNC(=O)c1ccc2c(=O)n(Cc3ccccc3OC)c(=S)[nH]c2c1,6.43%
21,Cl.Clc1cccc(-c2ccc(CNCCCN3CCOCC3)o2)c1,-58.3%

row,SMILES,"hERG current change (%, negative = inhibition) at 10uM"
1,O=C(CSc1nnnn1-c1cccc2ccccc12)N1CCOCC1,-25%
2,CN(C)C(=O)NC(O)C(Cl)Cl (stereo not drawn),-2%
3,COc1cccc(-c2ccc(NC(=O)C3CCCN(Cc4nccn4C)C3)cc2)c1 (stereo not drawn),-31.8%
4,Cc1cccc(N2CCN(C(=O)CSCc3c(C)noc3C)CC2)c1C,-14.9%
5,COc1ccc(CN(CCN)C2CC(C)N(C)CC2C)cc1.Cl (stereo not drawn),7.07%
6,CC(=O)c1c(C(C)=O)c(C)n(Cc2ccc3c(c2)OCO3)c1C,-9.41%
7,O=C(C1=C[C@@H](c2coc3ccccc3c2=O)C[C@@H](OCc2ccc(CO)cc2)O1)N1CCCCCCC1,-66.5%
8,COc1ccc2c(Cl)c(-c3nnc(SCC(=O)c4ccccc4)n3C)sc2c1,8.28%
9,CC(C)CNC(=O)COC(=O)CCC(=O)c1ccc(F)cc1,6.45%
10,COC(=O)c1ccc2c(c1)NC1=C(C(=O)CC(C)(C)C1)C(c1ccncc1)N2 (stereo not drawn),-4.48%
11,CCCN(CCC)C(=O)C1CCC(CNS(=O)(=O)c2cccc3nsnc23)CC1 (stereo not drawn),-69.5%
12,COCCCNCC1C(Oc2ccc(Cl)cc2)C(=O)N1c1ccccc1C (stereo not drawn),-8.54%
13,COc1cc(NC(=O)c2ccc(C)cc2C)ccc1NC(=O)c1cc2ccccc2o1,6.61%
14,CCCC1C(=O)Nc2ccccc2N1C(=O)c1cccc(C)c1 (stereo not drawn),2.13%
15,CCOc1ccc(NC(=S)NCCN2CCN(Cc3ccccc3)CC2)cc1,-62.3%
16,NC(=O)CC(NC(=O)c1ccccc1)c1ccc(NC2CCN(Cc3ccccc3)CC2)c([N+](=O)[O-])c1 (stereo not drawn),1.08%
17,O=S(=O)(c1cccc(-c2cn3cc(Cl)ccc3n2)c1)N1CCOCC1,-23.1%
18,O=C(NC1CCN(Cc2ccccc2)CC1)C1CCN(c2nnc(-n3cccc3)s2)CC1,-59%
19,CN(C(=O)c1ccco1)c1nc(-c2ccc(Cl)cc2)cs1,8.09%
20,COc1ccc(NS(=O)(=O)c2cccc(C(=O)NNC(=O)c3ccccc3OC)c2)cc1,-16.4%
21,COc1ccccc1OC(C)C(=O)N1CC(=O)Nc2ccccc21 (stereo not drawn),15.8%

row,SMILES,"hERG current change (%, negative = inhibition) at 10uM"
1,C[C@H]1CN=C(N(C)C)N1CCCCc1ccccc1,-25.5%
2,CC1=C(C(=O)OCc2ccccc2)C(c2ccccc2[N+](=O)[O-])NC(=O)N1C (stereo not drawn),1.71%
3,CCc1cc(C(=O)N2CCCC(CCC(=O)N3CCN(c4ccccn4)CC3)C2)no1 (stereo not drawn),-17.4%
4,c1ccc(N2CCN(c3ncnc4c3oc3ccccc34)CC2)cc1,2.36%
5,CCCOC1CCCN(C(=O)c2ccc3oc(C(C)C)nc3c2)C1 (stereo not drawn),3.64%
6,COc1cc(CN2CCCC(C(=O)Nc3ccccc3Oc3cccnc3)C2)ccc1F (stereo not drawn),-39%
7,O=c1oc2cc([N+](=O)[O-])ccc2nc1/C=C(\O)c1cccc(Br)c1,4.15%
8,CC(C)(C)C(=O)NC(=S)Nc1ccccc1C(=O)NC1CCCCC1,-18%
9,Cl.c1ccc2c(Nc3ccc4c(c3)OCCO4)c3c(nc2c1)CCC3,-52.3%
10,CN1CCN(C(=O)c2ccc3c(c2)NC(=O)/C(=C/c2ccccc2)S3)CC1,-16%
11,Cn1nnnc1SCc1cc(=O)[nH]c2ccccc12,2.31%
12,CC(O)c1nc2ccccc2n1CC(=O)Nc1ccc2c(c1)OCCO2 (stereo not drawn),-4.28%
13,CCN(C(=O)COC(=O)C1CCN(S(=O)(=O)c2ccc(C)c(C)c2)CC1)C1CCCCC1,-10.4%
14,OCCC1CN(Cc2cc3c(cc2Cl)OCO3)CCN1Cc1ccccc1 (stereo not drawn),-45.3%
15,CC1CN(C(=O)CCc2ccccc2)C(C)CN1C(=O)CCc1ccccc1 (stereo not drawn),-60.4%
16,CCn1c(SCC(=O)NC2CCCCC2)nnc1-c1cc2cccc(OC)c2o1,-26%
17,O=C1C2CCCN2C(=O)N1CCCCN1CCN(c2cccc(C(F)(F)F)c2)CC1 (stereo not drawn),-60.9%
18,COc1ccc(/C=C(\NC(=O)c2ccccc2)C(=O)NCCN2CCOCC2)cc1OC,23%
19,CCCn1c(=N)c(C(=O)NC2CCCC2)cc2c(=O)n3cccc(C)c3nc21,-77.4%
20,CCN(Cc1ccccc1)S(=O)(=O)c1ccc(C(=O)N(CCCN(C)C)c2nc3c(C)c(C)ccc3s2)cc1.Cl,-3.58%
21,COc1cc(/C=C(/C#N)C(=O)Nc2ccccc2)c(Br)cc1OCc1ccc(C(=O)O)cc1,9.98%
